Records with an inconclusive call do not appear. Activity calls are given as the source filed them.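 The calls were made as follows, unless noted: active = viability at or below 27.92% in each of two runs, the all-compound median minus 4 SD; inconclusive = no clear call, values can overlap the other calls; inactive = the rest.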
Columns and labels:
[1] = HUVEC growth inhibition – cell-based, human, primary screen (AID 575;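 active = viability at or below 30% in both replicate assays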;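 also: 100% = median of untreated cell wells with 0.1% DMSO on each plate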); details: HUVEC proliferation, CellTiter-Glo luminescence, 72 h; at 10 µM; stronger effect = lower value
[2] = H69AR cell proliferation blockers – human, duplicate replicates, primary screen (AID 580;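 active = viability at or under a set limit in both replicates, limit being median viability minus 3 SD, cut at about 48% in these data, passing the limit was not always enough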;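 also: 100% = mean luminescence of untreated wells and 0% = no signal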); details: H69AR lung tumor cells viability, ATP luminescence, 72 h; at 10 µM; stronger effect = lower value
[3] = MRP1 drug-resistance reversers in H69AR cells – cell-based, doxorubicin co-treatment, pilot screen (AID 601;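 active = viability loss from added drug above about 55%, and viability with drug at most 40%, in both replicates, limit read from the data, passing the limit was not always enough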); details: CellTiter-Glo, 72 h, at 10 µM; for differential viability (reversal): stronger effect = higher value
[4] = yeast transport mutant growth inhibition pilot in 384-well plates, post-Golgi transport modulator project (AID 636; in the data active = inhibition above about 31%); details: absorbance 615 nm, about 18 h, stronger effect = higher value
[5] = growth suppression of yeast trafficking mutant, preliminary HTS, modulators of trafficking downstream of Golgi apparatus project, 1536-format plate, OD 615 nm (AID 637; in the data active = inhibition above about 30%); details: yeast transport mutant growth, absorbance 615 nm, 18 h; stronger effect = higher value
[6] = S. cerevisiae growth inhibition in permissive medium (OD615), pilot counter-assay for S. cerevisiae lifespan shortening project, permissive growth control (AID 705;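 active = growth inhibition above 25% in both replicates, a cutoff set 3 SD above the mean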); details: OD615, 24 h, at 10 µM, stronger effect = higher value
[7] = S. cerevisiae growth inhibition in restrictive medium, OD615, pilot screen, restrictive growth control, yeast lifespan reduction project (AID 706;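 active = growth inhibition above a set limit, 3 SD over mean compound inhibition, in both replicates, cut at about 43% in these data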;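 also: modified DeaD lifespan yeast strain shifted to restrictive glucose medium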); details: OD615, 48 h, at 10 µM, stronger effect = higher value
[8] = doxorubicin toxicity protection in MRP-1 cells – H69AR cells, CellTiter-Glo, duplicate, MRP-1 activator project, pilot screen (AID 807;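 active = viability increase at or above a cutoff of the median across tested compounds plus 3 SD, cut at about 8.5% in these data, passing the limit was not always enough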;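 also: compound pretreatment 18-22 h then 72 h combined with doxorubicin; 0% = doxorubicin alone and 100% = vehicle without doxorubicin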); details: H69AR viability with doxorubicin, CellTiter-Glo luminescence; at 10 µM; stronger effect = higher value
[9] = viability of HCT116 without oncogenic beta-catenin – human colon tumor cells, pilot screen (AID 823;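 active = cell viability at or below a set limit in both duplicate runs, the limit being the all-compound median minus 4 SD, cut at about 23% in these data, passing the limit was not always enough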;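 also: 0% = wells killed by 20 µM Hyamine and 100% = untreated DMSO cell wells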); details: HCT116 beta-catenin knockout viability, CellTiter-Glo, 60 h; at 10 µM; stronger effect = lower value
[10] = viability of PTEN-null HCT116 cells – cell-based, HCT116 clonal line, CellTiter-Glo, pilot screen (AID 824); details: HCT116 PTEN-deleted viability, 60 h, at 10 µM, stronger effect = lower value;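 also: 0% = 20 µM Hyamine control and 100% = vehicle cell control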
[11] = RAM pathway blockade in budding yeast – dse1pr::URA3 reporter, 5-FOA selection, pilot screen (AID 869;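 active = inhibition over a set limit, the all-compound mean plus 3 SD, in both replicate runs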;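 also: 0% = DMSO wells with no growth and 100% = 10 µM 1-NA-PP1 with full growth; RAM network block rescues cells from 5-FOA so hits raise OD615 growth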); details: S. cerevisiae dse1pr::URA3 5-FOA growth, OD615, 2 d; at 10 µM; stronger effect = higher value; strain carries analog-sensitive mutant Cbk1 kinase
[12] = RAM signaling pathway blockade in yeast – S. cerevisiae, Pdr1DBD-CYC8 efflux-inhibited sensitized strain, primary screen (AID 1298;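 active = RAM network inhibition above 8.4% in each of two replicates, 3 SD over the compound average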;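 also: 0% = DMSO untreated cells without growth and 100% = 10 µM 1-NA-PP1 full growth; higher means more yeast growth rescued from 5-FOA killing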); details: S. cerevisiae cbk1-as DSE1-URA3 strain, 5-FOA growth OD615, 2 d; at 50 µM; stronger effect = higher value
[13] = H69AR cells + 2 uM doxorubicin, measured here: viability with 2 uM doxorubicin, stronger effect = lower value
[14] = H69AR cells, compound alone cytotoxicity

O=C1CC(c2ccco2)CC(O)=C1C=NCCN1CCNCC1 (centres undefined)
95.6%: viability [3, 14]
inactive: viability [1] 103% | viability [2] 95.6% | differential viability (reversal) ([3]; H69AR cells + 2 uM doxorubicin) 3.35% | inhibition [4] 0.13% | inhibition [5] 5.56% | growth inhibition [6] -10.2% | growth inhibition [7] 3.51% | viability increase [8] 0.26% | viability [9] 91% | viability [10] 101% | inhibition [11] 0.405% | RAM network inhibition [12] 1.52%
92.3%: viability [3, 13]

CC(=O)Nc1nc(-c2ccccc2)nc(C)c1C(C)=O
94.4%: viability [3, 14]
inactive: viability [1] 103% | viability [2] 94.4% | differential viability (reversal) ([3]; H69AR cells + 2 uM doxorubicin) 7.1% | inhibition [4] 0.13% | inhibition [5] -2.22% | growth inhibition [6] -9.85% | growth inhibition [7] -7.77% | viability increase [8] -0.66% | viability [9] 93.4% | viability [10] 99.5% | inhibition [11] 0.585% | RAM network inhibition [12] 5.92%
87.3%: viability [3, 13]

CCn1c(CCNC(=O)c2ccc(OC)c(OC)c2)nc2ccccc21
76.6%: viability [3, 13]
83.2%: viability [3, 14]
inactive: viability [1] 103% | viability [2] 83.2% | differential viability (reversal) ([3]; H69AR cells + 2 uM doxorubicin) 6.54% | inhibition [4] -5.92% | inhibition [5] -2.22% | growth inhibition [6] -10.8% | growth inhibition [7] -11.1% | viability increase [8] -2.22% | viability [9] 102% | viability [10] 99.2% | inhibition [11] 1.87% | RAM network inhibition [12] 4.36%

O=C(NCCN1CCN(c2ccccc2)CC1)c1ccc(NC(=O)C2CCCO2)cc1 (centres undefined)
108%: viability [3, 14]
100%: viability [3, 13]
inactive: viability [1] 96.9% | viability [2] 108% | differential viability (reversal) ([3]; H69AR cells + 2 uM doxorubicin) 8.13% | inhibition [4] -3.82% | inhibition [5] -0.48% | growth inhibition [6] -5.63% | growth inhibition [7] -8.76% | viability increase [8] -1.13% | viability [9] 95.6% | viability [10] 101% | inhibition [11] 1.66% | RAM network inhibition [12] 2.86%

COc1cc2[nH]c(=O)n(CCCCCC(=O)NCCCN3CCCC3=O)c(=O)c2cc1OC
92.9%: viability [3, 13]
104%: viability [3, 14]
inactive: viability [1] 103% | viability [2] 104% | differential viability (reversal) ([3]; H69AR cells + 2 uM doxorubicin) 11.6% | inhibition [4] -5.39% | inhibition [5] -0.32% | growth inhibition [6] -1.87% | growth inhibition [7] -4% | viability increase [8] 1.13% | viability [9] 103% | viability [10] 104% | inhibition [11] 1.91% | RAM network inhibition [12] 6.37%

O=C(CN1C(=O)NC(Cc2ccccc2)C1=O)Nc1ccccc1 (centres undefined)
96.7%: viability [3, 14]
96.9%: viability [3, 13]
inactive: viability [1] 101% | viability [2] 96.7% | differential viability (reversal) ([3]; H69AR cells + 2 uM doxorubicin) -0.17% | inhibition [4] -1.17% | inhibition [5] -0.63% | growth inhibition [6] -11.6% | growth inhibition [7] -16.5% | viability increase [8] 1.83% | viability [9] 97.8% | viability [10] 94.6% | inhibition [11] 1.85% | RAM network inhibition [12] 0.35%

COC(=O)c1cccc(NC(=O)C2COc3ccccc3O2)c1C (centres undefined)
91.4%: viability [3, 13]
inactive: viability [1] 116% | viability [2] 100% | differential viability (reversal) ([3]; H69AR cells + 2 uM doxorubicin) 8.78% | inhibition [4] -1.71% | inhibition [5] -6.98% | growth inhibition [6] -14.9% | growth inhibition [7] -21.5% | viability increase [8] 0.68% | viability [9] 106% | viability [10] 99% | inhibition [11] -0.07% | RAM network inhibition [12] 3.78%
100%: viability [3, 14]

Cc1ccc(C)c(NC(=O)C2CCC(C)(C(=O)O)C2(C)C)c1 (centres undefined)
97.8%: viability [3, 14]
inactive: viability [1] 98.8% | viability [2] 97.8% | differential viability (reversal) ([3]; H69AR cells + 2 uM doxorubicin) 5.67% | inhibition [4] 2.08% | inhibition [5] -0.79% | growth inhibition [6] -12.8% | growth inhibition [7] -13.8% | viability increase [8] -1.13% | viability [9] 97% | viability [10] 99% | inhibition [11] 0.355% | RAM network inhibition [12] 0.93%
92.1%: viability [3, 13]

COc1ccc(-c2nn(-c3ccccc3)cc2/C=N/n2cnnc2)cc1OC
inactive: viability [1] 79.3% | viability [2] 79.8% | differential viability (reversal) ([3]; H69AR cells + 2 uM doxorubicin) -11.2% | inhibition [4] -6.84% | inhibition [5] -0.63% | growth inhibition [6] 2.04% | growth inhibition [7] 17.4% | viability increase [8] -4.33% | viability [9] 88% | viability [10] 84% | inhibition [11] -0.92% | RAM network inhibition [12] -1.68%
91%: viability [3, 13]
79.8%: viability [3, 14]

N#C/C(C(=O)c1ccccc1)=C1/CCCN1
97.2%: viability [3, 14]
91.5%: viability [3, 13]
inactive: viability [1] 95.8% | viability [2] 97.2% | differential viability (reversal) ([3]; H69AR cells + 2 uM doxorubicin) 5.69% | inhibition [4] -1.04% | inhibition [5] 5.08% | growth inhibition [6] -10.5% | growth inhibition [7] -8.62% | viability increase [8] 2.34% | viability [9] 108% | viability [10] 105% | inhibition [11] 1.44% | RAM network inhibition [12] 1.34%

CCC(=O)Oc1ccc2c(C)cc(=O)oc2c1C
inactive: viability [1] 91.1% | viability [2] 90.6% | differential viability (reversal) ([3]; H69AR cells + 2 uM doxorubicin) -11.8% | inhibition [4] 0.39% | inhibition [5] 9.21% | growth inhibition [6] -8.37% | growth inhibition [7] 7.31% | viability increase [8] -4.73% | viability [9] 102% | viability [10] 97% | inhibition [11] 0.15% | RAM network inhibition [12] 3.51%
102%: viability [3, 13]
90.6%: viability [3, 14]

From PubChem BioAssay
